Measured values reported in PubChem BioAssay.
Values joined by “and” are separate entries in the source; they are usually repeats but may differ in a detail not shown here. Identical values can stand only once. Active and inactive are the calls of the source.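 The calls were made as follows, unless noted: active = mean z-score across replicates of 1.96 or higher in either the MELAS or the Rieske mutant cell line; inactive = the rest.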

Columns and labels:
[1] = hESC survival regulators, cell-based (AID 493140; call rule not given here;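 also: cells exposed to compounds for four days before counting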); conditions: human embryonic stem cell survival screen; stronger effect = higher value
[2] = stimulators of insulin release from INS-1E, primary screen, cell-based, 5 mM glucose, NPC library (AID 1117329;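 active = compound raises insulin release from rat beta cells at 5 mM glucose, no numeric limit stated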); conditions: rat INS-1E insulin secretion, at 10 µM, stronger effect = higher value
[3] = growth inhibition of GSK3B-pretreated HCT116 cells – cell-based, CellTiter-Glo, 0.2 to 20 µM (AID 1117336;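 active = compounds lowering colon cancer cell viability after pretreatment blocking the GSK3B kinase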); conditions: HCT116 viability after GSK3B inhibitor, at 20 µM, stronger effect = higher value
[4] = inhibition of endothelial tube formation, primary screen, imaging, VEGF stimulated, CD31 staining, tube area, NPC library (AID 1117340;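 active = compound that reduces growth-factor-driven endothelial tube area in a mixed cell culture, no cutoff stated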); conditions: VEGF-stimulated ADSC/ECFC co-culture, at 10 µM, stronger effect = higher value
[5] = glucagon-like peptide 1 release enhancers, primary assay, NCI-H716 cell line, NPC library (AID 1117341;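 active = compound raises GLP1 secretion from the human gut endocrine cells, with no numeric limit stated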); conditions: NCI-H716 cells, at 10 µM, stronger effect = higher value
[6] = HCT116 colon cancer cell growth inhibition, primary screen, CellTiter-Glo luminescence, NPC library (AID 1117342;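 active = compounds that lower survival of HCT116 colon cancer cells in the luminescence readout, no numeric limit stated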); conditions: at 20 µM (top of the series)
[7] = CellTiter-Glo luminescent readout of SW480 viability loss, NPC library primary (AID 1117343;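 active = compounds that lower viability of the colon cancer cells in the luminescence readout, with no numeric limit stated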); conditions: CellTiter-Glo luminescence; at 20 µM (top of the series) unless noted
[8] = decreased DLD-1 cellular survival, CellTiter-Glo luminescent readout, NPC compound collection, primary HTS (AID 1117346;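 active = compounds that lower survival of DLD-1 colon cancer cells in the luminescence readout, no cutoff given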); conditions: DLD-1 viability, CellTiter-Glo luminescence; at 20 µM (top of the series)
[9] = molecular target: 6-phosphogluconate dehydrogenase, decarboxylating (Homo sapiens) (UniProt P52209); assay: 6PGD enzyme inhibitors, primary screen, biochemical, human, recombinant enzyme, NADPH absorbance (AID 1159550;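 active = at least 20% inhibition of 6-phosphogluconate dehydrogenase activity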); conditions: recombinant 6PGD, NADPH absorbance 341 nm; at 10 µM; stronger effect = higher value
[10] = differential killing of epithelial or mesenchymal cells, primary screen, imaging, PC-3E GFP, TEM4-18 mCherry, co-culture (AID 1345086;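 active = compounds killing one labelled cell type while sparing the other, by normalised counts and ratio limits, not self-fluorescent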;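 as to all read-outs here: cells exposed to compound for 72 h before imaging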;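 as to red/green cell ratio (normalised): normalised mesenchymal count divided by normalised epithelial count so high means epithelial killing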); conditions: imaging cell counts, at 1 µM; for red/green cell ratio (normalised): actives lie on both sides, counts scaled to control wells, 1 = unselective
[11] = survival rescue of mitochondrial mutant cells in low glucose, primary screen, MELAS cybrids, Rieske KO mouse fibroblasts, CellTiter-Glo (AID 1508586);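 also: z relative to plate mean and SD of compound and empty wells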
[12] = molecular target: NAD(+) hydrolase SARM1 (Homo sapiens) (UniProt Q6SZW1); assay: SARM1 TIR NADase inhibitors, cell lysate, NAD-Glo luminescence (AID 1508614;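 active = compound whose remaining NAD level is above about 45 nM, limit read from the data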;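 also: higher remaining NAD means stronger inhibition of SARM1 NADase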); conditions: SAM-TIR HEK293T lysate NADase, at 1 µM, stronger effect = higher value
[13] = molecular target: Mitogen-activated protein kinase 7 (Homo sapiens) (UniProt Q13164); assay: ERK5 transactivation activators in reporter cells, primary screen, cell-based, HTS (AID 1508626;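 active = luciferase signal above three times the same-plate solvent-only control wells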;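 also: luciferase driven by Gal4-ERK5 fusion binding five Gal4 sites before minimal TATA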); conditions: HeLa Gal4-ERK5 transactivation, 18 h, at 5 µM, stronger effect = higher value
[14] = viability rescue of complex I mutant cybrids, primary screen, cell-based, galactose medium, ATP luminescence (AID 1645843;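 active = z-score of at least 1.8 in each of two replicates, scored against plate mean and spread of sample wells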;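 also: positive z means more ATP and so rescue of galactose-driven cybrid death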); conditions: complex I mutant cybrid cells, 72 h, stronger effect = higher value
[15] = stimulators of nuclear beta-catenin in C2C12, primary screen, imaging, WNT3A-conditioned medium, mouse C2C12, NPC library (AID 1117326; in the data active = nuclear beta-catenin stimulation mostly above about 4.2%, no sharp cut-off; inactive = mostly below about 10%); conditions: stronger effect = higher value
[16] = measured here: epithelial PC-3E GFP cell survival
[17] = measured here: mesenchymal TEM4-18 mCherry cell survival
[18] = MELAS cybrid survival, CellTiter-Glo 48 h, stronger effect = higher value
[19] = Rieske KO mouse fibroblast survival, CellTiter-Glo 72 h

Mitogen-activated protein kinase 7 (Homo sapiens), sequence (Q13164 whole entry, looked up, the tested form may be a part): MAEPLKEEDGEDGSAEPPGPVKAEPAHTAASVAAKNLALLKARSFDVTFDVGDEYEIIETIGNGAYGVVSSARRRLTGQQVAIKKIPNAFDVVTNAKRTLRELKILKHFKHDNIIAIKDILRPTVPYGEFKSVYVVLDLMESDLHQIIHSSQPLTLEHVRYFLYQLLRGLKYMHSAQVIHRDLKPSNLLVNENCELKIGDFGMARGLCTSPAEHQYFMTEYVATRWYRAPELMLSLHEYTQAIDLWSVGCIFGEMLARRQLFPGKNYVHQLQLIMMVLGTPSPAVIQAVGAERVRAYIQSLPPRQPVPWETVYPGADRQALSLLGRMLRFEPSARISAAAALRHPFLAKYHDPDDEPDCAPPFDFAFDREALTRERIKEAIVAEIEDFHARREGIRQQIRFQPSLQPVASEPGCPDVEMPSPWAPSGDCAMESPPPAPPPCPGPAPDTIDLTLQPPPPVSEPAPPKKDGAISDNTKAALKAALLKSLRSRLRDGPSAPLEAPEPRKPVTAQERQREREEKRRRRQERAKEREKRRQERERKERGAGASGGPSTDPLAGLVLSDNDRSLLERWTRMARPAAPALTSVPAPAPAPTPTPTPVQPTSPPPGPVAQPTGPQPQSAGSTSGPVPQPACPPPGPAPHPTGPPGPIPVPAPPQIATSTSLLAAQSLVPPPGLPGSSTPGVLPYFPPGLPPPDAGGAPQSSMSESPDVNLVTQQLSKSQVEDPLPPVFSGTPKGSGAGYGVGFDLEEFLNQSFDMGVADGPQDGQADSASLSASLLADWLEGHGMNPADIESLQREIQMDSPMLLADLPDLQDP
NAD(+) hydrolase SARM1 (Homo sapiens), sequence (Q6SZW1 whole entry, looked up, the tested form may be a part): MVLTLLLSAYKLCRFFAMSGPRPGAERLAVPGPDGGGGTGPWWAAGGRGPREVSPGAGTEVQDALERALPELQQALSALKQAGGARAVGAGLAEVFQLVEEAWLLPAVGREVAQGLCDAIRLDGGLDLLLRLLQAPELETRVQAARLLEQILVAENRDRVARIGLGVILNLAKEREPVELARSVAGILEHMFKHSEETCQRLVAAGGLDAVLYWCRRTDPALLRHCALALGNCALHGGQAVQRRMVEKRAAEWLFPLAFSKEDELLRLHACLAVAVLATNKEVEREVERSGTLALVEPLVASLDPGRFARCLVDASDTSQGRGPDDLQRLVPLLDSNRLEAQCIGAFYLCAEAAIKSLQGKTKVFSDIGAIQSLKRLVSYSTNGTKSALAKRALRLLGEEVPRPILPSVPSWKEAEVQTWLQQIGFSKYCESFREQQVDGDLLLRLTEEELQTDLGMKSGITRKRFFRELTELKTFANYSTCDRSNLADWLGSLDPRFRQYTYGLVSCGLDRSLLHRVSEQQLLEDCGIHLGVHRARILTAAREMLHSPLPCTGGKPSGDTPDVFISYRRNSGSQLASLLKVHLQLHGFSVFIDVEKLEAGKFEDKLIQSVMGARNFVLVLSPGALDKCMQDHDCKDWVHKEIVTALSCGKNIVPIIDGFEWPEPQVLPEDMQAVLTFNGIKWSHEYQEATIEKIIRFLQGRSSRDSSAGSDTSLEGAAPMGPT
6-phosphogluconate dehydrogenase, decarboxylating (Homo sapiens), sequence (P52209 whole entry, looked up): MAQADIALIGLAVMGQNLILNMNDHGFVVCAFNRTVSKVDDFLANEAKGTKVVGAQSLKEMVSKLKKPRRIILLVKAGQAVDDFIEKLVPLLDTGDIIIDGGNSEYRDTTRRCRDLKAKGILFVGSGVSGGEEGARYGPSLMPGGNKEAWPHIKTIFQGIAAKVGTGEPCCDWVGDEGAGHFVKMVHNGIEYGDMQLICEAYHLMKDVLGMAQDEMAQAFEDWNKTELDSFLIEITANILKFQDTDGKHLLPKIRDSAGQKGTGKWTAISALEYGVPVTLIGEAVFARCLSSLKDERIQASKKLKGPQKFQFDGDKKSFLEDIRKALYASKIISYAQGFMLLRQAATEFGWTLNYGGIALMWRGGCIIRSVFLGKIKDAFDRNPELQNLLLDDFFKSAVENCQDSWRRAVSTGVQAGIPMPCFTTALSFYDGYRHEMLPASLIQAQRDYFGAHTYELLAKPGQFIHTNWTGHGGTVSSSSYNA

COc1cc(Cc2cnc(N)nc2N)cc(OC)c1OC
1.02: normalised cell number [10, 17]
inactive: survival [1] 17.1 | insulin secretion stimulation [2] -1.7% | viability decrease [3] -3% | tube area decrease [4] 2% | GLP1 secretion stimulation [5] 4.6% | inhibition of viability [6] 28.8% | viability decrease (inhibition) [7] 39.7% | viability decrease (inhibition) [8] 9.15% | inhibition [9] -0.293% | red/green cell ratio (normalised) [10] 1.12 | z-score [11, 18] -0.0749 and 0.787 and 0.308 | remaining NAD [12] 10 nM | luciferase signal [13] 48 AU | z-score [14] 0.49 and 0.045 and 0.71
-0.219 and -0.384 and -0.669: z-score [11, 19]
0.91: normalised cell number [10, 16]

N=c1nc(N2CCCCC2)cc(N)n1O
0.0783 and -0.248: z-score [11, 19]
inactive: survival [1] 23.2 | nuclear beta-catenin stimulation ([15]; at 10 µM) 0.1% | viability decrease [3] 3.1% | inhibition of viability [6] 10.8% | viability decrease (inhibition) [7] -3.9% | viability decrease (inhibition) [8] 7.1% | inhibition [9] 0.805% | red/green cell ratio (normalised) [10] 1.27 | z-score [11, 18] -0.417 and -0.443 | remaining NAD [12] 10 nM | luciferase signal [13] 44 AU
1.37: normalised cell number [10, 17]
8.6%: nuclear beta-catenin stimulation ([15]; stimulation, at 2 µM)
1.08: normalised cell number [10, 16]

CO[C@]1(NC(=O)CSC(F)F)C(=O)N2C(C(=O)O)=C(CSc3nnnn3CCO)CO[C@H]21
inactive: insulin secretion stimulation [2] 0.75% | viability decrease [3] 11.4% | tube area decrease [4] 7.5% | GLP1 secretion stimulation [5] 4% | inhibition of viability [6] -0.4% | viability decrease (inhibition) [7] -2.1% | viability decrease (inhibition) [8] -3.6%
